Assay results taken from the supplement of paper PMC11732987, “Enantioselective OTUD7B fragment discovery through chemoproteomics screening and high-throughput optimisation” (Communications Chemistry, 2025).

What was measured:
Test in all cases: log2 ratio of Biotin-Ahx-Ub-VS probe labelling (fragment/DMSO); higher = less target engagement (more negative = stronger competition), active = hit call of the paper (q ≤ 0.05, log2 ratio ≤ -1)
Conditions in all cases: compound concentration: 200 uM; treatment time: 3 h
[1] = biological target: USP16 (UniProt Q9Y5T5)
Outline: (§1)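 Using Biotin-Ahx-Ub-VS at 0.5 µM final for 1 h, DUBs were labelled in HEK293T lysate (495 µg per sample) that had first been treated in triplicate with fragment at 200 µM or vehicle for 3 h. NeutrAvidin enrichment, LysC and trypsin digestion and diaPASEF LC-MS/MS followed. Spectronaut label-free quantities were global-median-normalised. Values are average log2 fragment/vehicle ratios by unpaired t-test, using proteins with ≥2 unique peptides.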

[2] = biological target: T1, USP19 (UniProt O94966)
T1 sequence (whole entry): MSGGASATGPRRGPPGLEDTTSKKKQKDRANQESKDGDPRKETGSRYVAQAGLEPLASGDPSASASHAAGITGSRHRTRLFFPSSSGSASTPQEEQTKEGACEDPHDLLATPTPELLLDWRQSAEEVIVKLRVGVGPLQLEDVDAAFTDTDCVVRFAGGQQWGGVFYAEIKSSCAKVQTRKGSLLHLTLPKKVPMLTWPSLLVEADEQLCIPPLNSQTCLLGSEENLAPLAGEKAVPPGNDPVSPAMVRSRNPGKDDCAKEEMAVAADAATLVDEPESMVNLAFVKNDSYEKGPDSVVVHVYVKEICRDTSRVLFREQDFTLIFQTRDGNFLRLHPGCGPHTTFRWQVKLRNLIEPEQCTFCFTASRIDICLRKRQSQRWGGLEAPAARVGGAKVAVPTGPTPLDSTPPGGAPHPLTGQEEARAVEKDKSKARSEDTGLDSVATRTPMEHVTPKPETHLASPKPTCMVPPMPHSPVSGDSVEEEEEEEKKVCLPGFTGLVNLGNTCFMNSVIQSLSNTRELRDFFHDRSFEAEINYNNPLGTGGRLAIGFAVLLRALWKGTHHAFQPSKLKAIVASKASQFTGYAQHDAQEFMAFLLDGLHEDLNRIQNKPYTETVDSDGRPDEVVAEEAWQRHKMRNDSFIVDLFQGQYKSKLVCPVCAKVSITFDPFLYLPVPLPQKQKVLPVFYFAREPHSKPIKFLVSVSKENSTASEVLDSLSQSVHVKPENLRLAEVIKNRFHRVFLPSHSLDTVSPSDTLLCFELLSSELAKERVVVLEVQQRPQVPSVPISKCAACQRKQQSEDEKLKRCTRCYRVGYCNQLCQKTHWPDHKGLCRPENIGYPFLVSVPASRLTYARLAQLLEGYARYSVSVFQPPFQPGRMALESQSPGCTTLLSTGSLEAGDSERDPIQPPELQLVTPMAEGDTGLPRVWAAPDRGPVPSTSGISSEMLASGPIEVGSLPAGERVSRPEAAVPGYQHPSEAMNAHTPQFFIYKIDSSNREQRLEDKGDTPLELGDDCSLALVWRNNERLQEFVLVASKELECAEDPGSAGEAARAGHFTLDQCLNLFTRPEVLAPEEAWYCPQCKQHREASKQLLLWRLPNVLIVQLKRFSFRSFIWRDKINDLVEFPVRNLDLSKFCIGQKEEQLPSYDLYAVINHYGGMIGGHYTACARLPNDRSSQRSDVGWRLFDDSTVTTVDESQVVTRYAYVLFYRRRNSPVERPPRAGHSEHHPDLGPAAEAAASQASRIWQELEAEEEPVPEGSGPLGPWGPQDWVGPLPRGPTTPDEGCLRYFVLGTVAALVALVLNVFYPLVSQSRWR
Outline: as §1

[3] = biological target: USP24 (UniProt Q9UPU5)
Outline: as §1

[4] = biological target: T2, USP25 (UniProt Q9UHP3)
T2 sequence (whole entry): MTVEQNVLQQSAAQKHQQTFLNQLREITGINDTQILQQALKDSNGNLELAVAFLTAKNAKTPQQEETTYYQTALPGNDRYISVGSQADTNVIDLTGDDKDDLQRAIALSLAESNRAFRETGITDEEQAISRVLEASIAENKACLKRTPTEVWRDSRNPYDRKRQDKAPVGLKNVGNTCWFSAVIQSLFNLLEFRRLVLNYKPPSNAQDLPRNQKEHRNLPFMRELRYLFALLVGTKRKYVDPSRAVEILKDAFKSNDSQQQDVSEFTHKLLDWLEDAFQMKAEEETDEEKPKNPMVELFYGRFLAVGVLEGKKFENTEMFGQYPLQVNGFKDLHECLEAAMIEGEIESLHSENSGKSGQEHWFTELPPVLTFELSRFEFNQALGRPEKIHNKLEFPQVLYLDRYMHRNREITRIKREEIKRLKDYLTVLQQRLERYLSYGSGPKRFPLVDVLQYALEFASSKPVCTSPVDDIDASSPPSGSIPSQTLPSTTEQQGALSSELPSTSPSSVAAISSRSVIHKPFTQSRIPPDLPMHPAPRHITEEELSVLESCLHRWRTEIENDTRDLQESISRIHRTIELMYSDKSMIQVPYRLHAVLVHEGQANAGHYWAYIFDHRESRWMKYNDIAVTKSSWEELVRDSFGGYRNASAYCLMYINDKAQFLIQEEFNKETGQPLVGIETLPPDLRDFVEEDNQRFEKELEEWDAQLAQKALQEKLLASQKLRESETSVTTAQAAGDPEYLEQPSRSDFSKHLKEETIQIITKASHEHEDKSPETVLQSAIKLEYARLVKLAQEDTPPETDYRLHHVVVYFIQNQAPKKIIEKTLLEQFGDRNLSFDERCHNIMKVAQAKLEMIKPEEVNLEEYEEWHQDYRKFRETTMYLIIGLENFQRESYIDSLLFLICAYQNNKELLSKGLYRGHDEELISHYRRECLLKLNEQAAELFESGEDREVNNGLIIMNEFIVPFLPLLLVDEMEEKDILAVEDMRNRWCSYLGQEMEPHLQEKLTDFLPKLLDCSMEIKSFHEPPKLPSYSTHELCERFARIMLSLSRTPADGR
Outline: as §1

[5] = biological target: T3, USP28 (UniProt Q96RU2)
T3 sequence (whole entry): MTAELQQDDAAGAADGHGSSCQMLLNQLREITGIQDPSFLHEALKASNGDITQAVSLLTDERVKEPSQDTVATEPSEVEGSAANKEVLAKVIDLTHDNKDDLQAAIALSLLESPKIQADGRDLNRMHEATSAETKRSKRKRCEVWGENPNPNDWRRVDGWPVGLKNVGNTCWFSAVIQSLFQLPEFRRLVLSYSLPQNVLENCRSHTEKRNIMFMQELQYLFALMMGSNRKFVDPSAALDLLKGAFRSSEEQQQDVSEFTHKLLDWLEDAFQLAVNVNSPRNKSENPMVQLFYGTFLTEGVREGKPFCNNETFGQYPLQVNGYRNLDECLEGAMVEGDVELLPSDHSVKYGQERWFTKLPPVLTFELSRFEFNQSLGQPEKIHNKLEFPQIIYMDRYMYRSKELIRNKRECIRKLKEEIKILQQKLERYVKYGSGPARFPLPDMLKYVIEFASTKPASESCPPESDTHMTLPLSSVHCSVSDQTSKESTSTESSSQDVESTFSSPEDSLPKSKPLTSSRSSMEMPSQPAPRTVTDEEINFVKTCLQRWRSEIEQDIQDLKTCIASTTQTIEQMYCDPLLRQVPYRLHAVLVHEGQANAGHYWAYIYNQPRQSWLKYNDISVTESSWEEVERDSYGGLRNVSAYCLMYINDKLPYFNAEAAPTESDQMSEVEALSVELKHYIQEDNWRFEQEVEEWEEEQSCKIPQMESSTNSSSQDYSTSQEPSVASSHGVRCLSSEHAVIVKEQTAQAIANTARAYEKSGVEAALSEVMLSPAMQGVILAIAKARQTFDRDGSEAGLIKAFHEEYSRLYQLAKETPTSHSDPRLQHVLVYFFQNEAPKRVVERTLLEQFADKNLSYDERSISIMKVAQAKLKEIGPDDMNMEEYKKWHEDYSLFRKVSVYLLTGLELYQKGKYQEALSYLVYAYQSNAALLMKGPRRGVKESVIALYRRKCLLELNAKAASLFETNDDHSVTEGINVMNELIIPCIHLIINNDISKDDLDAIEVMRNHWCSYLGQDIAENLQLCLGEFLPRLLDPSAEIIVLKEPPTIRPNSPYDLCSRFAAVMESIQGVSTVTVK
Outline: as §1

Measured: log2 ratio of Biotin-Ahx-Ub-VS probe labelling

USP24, sequence (Q9UPU5 whole entry): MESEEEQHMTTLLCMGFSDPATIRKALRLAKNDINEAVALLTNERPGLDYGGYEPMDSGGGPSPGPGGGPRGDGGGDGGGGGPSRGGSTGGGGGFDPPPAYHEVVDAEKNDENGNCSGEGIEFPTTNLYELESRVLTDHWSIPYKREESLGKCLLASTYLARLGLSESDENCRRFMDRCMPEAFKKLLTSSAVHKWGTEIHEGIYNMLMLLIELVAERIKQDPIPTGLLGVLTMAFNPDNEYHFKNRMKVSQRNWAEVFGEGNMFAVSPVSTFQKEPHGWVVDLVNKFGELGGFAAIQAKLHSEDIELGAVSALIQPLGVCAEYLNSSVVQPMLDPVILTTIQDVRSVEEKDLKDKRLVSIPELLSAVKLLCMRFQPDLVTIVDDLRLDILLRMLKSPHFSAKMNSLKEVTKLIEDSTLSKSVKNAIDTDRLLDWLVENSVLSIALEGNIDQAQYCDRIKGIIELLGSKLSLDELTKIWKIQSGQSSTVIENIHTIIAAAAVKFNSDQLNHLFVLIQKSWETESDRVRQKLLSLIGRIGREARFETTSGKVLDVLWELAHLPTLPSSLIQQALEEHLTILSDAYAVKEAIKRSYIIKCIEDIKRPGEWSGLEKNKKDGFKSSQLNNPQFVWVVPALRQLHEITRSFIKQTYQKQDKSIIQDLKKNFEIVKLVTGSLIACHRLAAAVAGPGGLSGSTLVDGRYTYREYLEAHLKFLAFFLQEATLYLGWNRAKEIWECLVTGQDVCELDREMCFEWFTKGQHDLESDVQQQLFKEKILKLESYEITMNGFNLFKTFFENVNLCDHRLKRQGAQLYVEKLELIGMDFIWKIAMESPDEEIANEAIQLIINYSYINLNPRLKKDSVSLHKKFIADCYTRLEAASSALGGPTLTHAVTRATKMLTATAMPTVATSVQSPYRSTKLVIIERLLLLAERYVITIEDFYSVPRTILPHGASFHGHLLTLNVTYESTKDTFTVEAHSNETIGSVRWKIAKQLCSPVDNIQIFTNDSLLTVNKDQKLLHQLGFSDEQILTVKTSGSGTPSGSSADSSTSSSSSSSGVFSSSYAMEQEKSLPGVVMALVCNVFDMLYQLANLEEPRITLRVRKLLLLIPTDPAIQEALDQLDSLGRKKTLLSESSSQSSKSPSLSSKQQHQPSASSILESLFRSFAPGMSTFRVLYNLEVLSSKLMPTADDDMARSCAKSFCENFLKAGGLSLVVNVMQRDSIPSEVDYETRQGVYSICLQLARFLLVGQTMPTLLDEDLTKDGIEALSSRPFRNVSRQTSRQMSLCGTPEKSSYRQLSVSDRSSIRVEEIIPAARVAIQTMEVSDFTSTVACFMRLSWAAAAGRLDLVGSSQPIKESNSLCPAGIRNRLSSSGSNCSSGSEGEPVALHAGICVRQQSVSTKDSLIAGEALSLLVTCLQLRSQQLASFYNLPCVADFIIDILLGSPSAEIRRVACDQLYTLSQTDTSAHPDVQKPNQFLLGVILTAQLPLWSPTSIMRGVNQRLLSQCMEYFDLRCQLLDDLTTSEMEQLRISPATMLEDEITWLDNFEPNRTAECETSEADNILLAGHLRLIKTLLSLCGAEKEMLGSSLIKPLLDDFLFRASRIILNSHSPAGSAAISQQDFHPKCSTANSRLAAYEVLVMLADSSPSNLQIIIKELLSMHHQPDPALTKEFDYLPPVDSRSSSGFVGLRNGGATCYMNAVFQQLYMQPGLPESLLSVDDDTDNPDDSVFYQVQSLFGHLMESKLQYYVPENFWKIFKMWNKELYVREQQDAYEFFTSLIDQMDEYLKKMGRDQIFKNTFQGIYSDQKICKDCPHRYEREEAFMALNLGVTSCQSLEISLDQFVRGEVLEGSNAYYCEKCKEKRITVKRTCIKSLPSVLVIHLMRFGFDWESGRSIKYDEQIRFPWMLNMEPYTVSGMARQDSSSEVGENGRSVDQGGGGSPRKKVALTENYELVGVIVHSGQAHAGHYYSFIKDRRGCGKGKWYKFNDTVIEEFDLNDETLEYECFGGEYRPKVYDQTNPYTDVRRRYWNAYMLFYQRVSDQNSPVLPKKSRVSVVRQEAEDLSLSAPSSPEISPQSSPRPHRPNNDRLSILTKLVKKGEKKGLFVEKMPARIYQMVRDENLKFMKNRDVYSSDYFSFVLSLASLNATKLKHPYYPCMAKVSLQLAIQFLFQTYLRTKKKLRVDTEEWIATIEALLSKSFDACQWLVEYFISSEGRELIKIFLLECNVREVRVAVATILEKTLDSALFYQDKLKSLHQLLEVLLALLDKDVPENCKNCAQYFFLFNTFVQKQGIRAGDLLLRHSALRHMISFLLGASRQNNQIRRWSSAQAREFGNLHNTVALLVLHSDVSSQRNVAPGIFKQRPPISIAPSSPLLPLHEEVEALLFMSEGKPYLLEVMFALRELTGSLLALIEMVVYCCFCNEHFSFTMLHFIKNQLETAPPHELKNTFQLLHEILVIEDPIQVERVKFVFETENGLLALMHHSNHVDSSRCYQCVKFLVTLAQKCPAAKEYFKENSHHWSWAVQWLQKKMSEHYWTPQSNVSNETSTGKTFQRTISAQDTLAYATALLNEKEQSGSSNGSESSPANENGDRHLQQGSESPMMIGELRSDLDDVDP
USP16, sequence (Q9Y5T5 whole entry, looked up, the tested form may be a part): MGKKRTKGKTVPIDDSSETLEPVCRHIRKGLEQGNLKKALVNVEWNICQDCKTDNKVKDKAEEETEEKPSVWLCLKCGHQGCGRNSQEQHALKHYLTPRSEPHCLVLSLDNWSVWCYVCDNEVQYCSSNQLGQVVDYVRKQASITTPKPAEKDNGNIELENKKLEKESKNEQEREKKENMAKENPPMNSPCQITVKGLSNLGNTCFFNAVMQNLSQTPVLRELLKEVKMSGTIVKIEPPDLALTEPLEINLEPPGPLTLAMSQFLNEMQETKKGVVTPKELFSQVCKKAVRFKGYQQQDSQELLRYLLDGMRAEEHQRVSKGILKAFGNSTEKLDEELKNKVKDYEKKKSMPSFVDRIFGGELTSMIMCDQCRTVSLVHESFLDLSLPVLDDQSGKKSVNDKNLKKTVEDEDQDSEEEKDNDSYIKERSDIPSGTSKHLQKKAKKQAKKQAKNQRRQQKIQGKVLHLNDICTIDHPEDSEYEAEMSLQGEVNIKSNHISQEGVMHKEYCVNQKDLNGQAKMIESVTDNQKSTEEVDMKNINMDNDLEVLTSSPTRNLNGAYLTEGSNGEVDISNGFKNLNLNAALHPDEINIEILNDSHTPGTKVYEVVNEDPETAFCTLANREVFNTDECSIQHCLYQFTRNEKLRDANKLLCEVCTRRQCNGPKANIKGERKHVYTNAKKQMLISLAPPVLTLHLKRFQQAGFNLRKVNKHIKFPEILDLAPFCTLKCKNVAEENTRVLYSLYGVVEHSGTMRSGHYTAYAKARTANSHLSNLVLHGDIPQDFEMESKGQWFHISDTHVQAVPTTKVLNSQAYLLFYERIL

CC(c1ccccc1)N(C)C(=O)CCl (stereo not given)
inactive: [1] -0.635 | [2] -0.444 | [3] -0.45 | [4] -0.472 | [5] -0.526
